± gives the standard deviation of the averaged measurements. Whole data set: some 4,100 sequences, median “relative kcat/Km (krel) vs genomic leader AAAGAU” near 1.7, cut for the highest 2% near 6.5. The sample as a whole holds a higher share of the highest values than the screen did.
Biological target: T1, E. coli RNase P holoenzyme (M1 P RNA + rnpA protein) (UniProt P0A7Y8)
T1 sequence: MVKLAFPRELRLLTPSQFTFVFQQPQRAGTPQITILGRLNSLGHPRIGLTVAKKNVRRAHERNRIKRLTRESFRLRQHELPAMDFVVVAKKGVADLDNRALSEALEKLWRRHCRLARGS
Test: relative kcat/Km (krel) vs genomic leader AAAGAU (relative (reference leader = 1)); higher = faster RNase P cleavage
Experimental: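 HTS-Kin: a pool of ptRNA-Met (21C construct) with all 4096 combinations of 5' leader nucleotides N(-6) to N(-1) was processed in vitro by E. coli RNase P (P RNA + rnpA/C5 protein) under multiple-turnover conditions at 37 C, pH 8, 17.5 mM MgCl2. Residual substrate was Illumina-sequenced at several fractions reacted, and relative kcat/Km (krel) was computed by internal competition kinetics, calibrated to the genomic leader (AAAGAU = 1). The listed hexamer is the varied N(-6)..N(-1) leader (DNA letters), and it sits between a fixed 5' stem-loop flank (GCAUGCACGAAAGUGCGUGCUAUGAA) and the mature tRNA-Met starting GGCUACGUAGCUCAGUUGG. Two technical replicates are averaged.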

[1] = fraction of substrate reacted: ~9-10% (9.79% repeat 1, 9.1% repeat 2)
[2] = fraction of substrate reacted: ~13-16% (15.68% repeat 1, 13.17% repeat 2)
[3] = fraction of substrate reacted: ~26-29% (28.66% repeat 1, 26.4% repeat 2)

Row | Sequence | relative kcat/Km [1] | relative kcat/Km [2] | relative kcat/Km [3]
1 | CTATCT | 3.05 ± 0.67 | 3.54 ± 0.89 | 4.18 ± 1.4
2 | CACGTA | 1.91 ± 1.1 | 2.23 ± 0.31 | 3.56 ± 1.4
3 | CTACGT | 0.396 ± 0.012 | 0.978 ± 0.12 | 1.13 ± 1.1
4 | TACCAA | 3.31 ± 1.5 | 4.01 ± 0.25 | 6.07 ± 1.9
5 | GGGGAT | – | – | 1.93 ± 1.9
6 | CTTTAC | 4.38 ± 1.7 | 4.59 ± 1.3 | 6.2 ± 1.9
7 | ACCCAT | 2.43 ± 0.83 | 2.95 ± 0.91 | 5.63 ± 2.4
8 | CTCGAG | 1.8 ± 0.06 | 1.72 ± 1.4 | 3.97 ± 1.3
9 | AACGCG | 1.32 ± 0.5 | 0.857 ± 0.52 | 1.47 ± 0.078
10 | TTCATA | 4.76 ± 2.5 | 6.15 ± 0.55 | 8.54 ± 3.2
11 | TGTTTA | 2.78 ± 0.84 | 3.23 ± 0.41 | 4.92 ± 2
12 | TGCCAC | 2.55 ± 1.6 | 3.121 ± 0.026 | 4.36 ± 1.6
13 | GTCGCA | 4.66 ± 1.2 | 5.5 ± 1.6 | 7.77 ± 3.1
14 | GCTATG | – | – | 1.51 ± 0.12
15 | GCACGT | – | – | 0.727 ± 0.1
16 | GCCTAG | 2.58 ± 1.6 | 1.57 ± 0.49 | 3.67 ± 1.2
17 | AGTAAG | – | 1.26 ± 0.66 | 3.3 ± 0.62
18 | TACTTG | – | 0.792 ± 0.45 | 2.68 ± 1.1
19 | GGATAC | 1.9 ± 1.2 | 1.76 ± 0.55 | 3.05 ± 0.7
20 | ACCTAA | 2.83 ± 0.76 | 4.49 ± 0.31 | 6.74 ± 2.3
21 | ACTTTA | 1.56 ± 0.72 | 1.89 ± 0.44 | 2.18 ± 0.5
22 | TATCTA | 2.06 ± 0.75 | 2.24 ± 0.15 | 2.97 ± 1.5
23 | GGAAGA | 2.26 ± 0.31 | 2.24 ± 0.41 | 3.83 ± 0.61
24 | GTGTCT | 0.45 ± 0.21 | 1.24 ± 0.15 | 1.44 ± 0.22
25 | CTTAGA | 3.03 ± 0.85 | 3.18 ± 0.44 | 4.79 ± 1.7

Row | Sequence | relative kcat/Km [1] | relative kcat/Km [2] | relative kcat/Km [3]
26 | TGGACT | 1.76 ± 0.67 | 0.899 ± 0.057 | 0.76 ± 0.046
27 | TAACTC | 1.62 ± 0.57 | 1.49 ± 0.16 | 2.26 ± 0.86
28 | AATTAA | 2.86 ± 2 | 3.37 ± 0.39 | 4.73 ± 1.6
29 | TTCTCG | 2.16 ± 1.3 | 2.86 ± 0.45 | 4.91 ± 1.5
30 | AATACA | 1.91 ± 0.78 | 1.7 ± 0.041 | 2.02 ± 0.66
31 | GTATCT | 2.3 ± 0.54 | 3.23 ± 0.87 | 4.66 ± 1.9
32 | TGATAC | 2.83 ± 0.46 | 3.97 ± 0.42 | 5.76 ± 2.1
33 | CACAGT | – | – | 1.95 ± 1.9
34 | TACGAC | 3.699 ± 0.0078 | 5.54 ± 1.6 | 7.61 ± 3.2
35 | TCCAAC | 3.85 ± 2 | 4.11 ± 0.11 | 5.77 ± 1.9
36 | CCCGCA | 3.38 ± 0.43 | 3.43 ± 1.2 | 4.58 ± 1.4
37 | TCCTGG | 0.344 ± 0.27 | 0.715 ± 0.34 | 1.15 ± 1.1
38 | TTCCGC | 4.23 ± 1.3 | 5.35 ± 0.93 | 8.49 ± 3.5
39 | GTCGCG | 2.3 ± 2.2 | 1.77 ± 0.36 | 3.47 ± 0.87
40 | TCCGAT | 2.34 ± 0.53 | 2.91 ± 1.4 | 4.01 ± 1.3
41 | TACTTT | 3.77 ± 1.4 | 4.69 ± 0.54 | 6.8 ± 3.1
42 | AACAAA | 3.32 ± 2.3 | 3.9 ± 0.11 | 5.24 ± 1.1
43 | ACAACT | – | – | 1.07 ± 0.15
44 | TTAATA | 1.94 ± 0.59 | 2.09 ± 0.08 | 2.85 ± 1
45 | CTATAC | 3.79 ± 0.8 | 3.82 ± 0.28 | 5.86 ± 1.7
46 | CTCTCA | 3.31 ± 1.3 | 4.49 ± 0.63 | 5.72 ± 1.9
47 | GCCTTC | 3 ± 0.21 | 4.03 ± 2.2 | 5.81 ± 3.1
48 | GACTGC | 3.44 ± 0.14 | 3.38 ± 0.99 | 4.88 ± 1.6
49 | ACCCGA | 3.55 ± 0.39 | 4.06 ± 0.66 | 5.44 ± 1.5
50 | GGTCAC | 2.53 ± 0.97 | 2.2 ± 0.29 | 3.14 ± 0.83

Row | Sequence | relative kcat/Km [1] | relative kcat/Km [2] | relative kcat/Km [3]
51 | TTACAC | 4.14 ± 1.9 | 4.92 ± 0.61 | 6.4 ± 2.5
52 | AGTTCA | 2.22 ± 0.21 | 2.82 ± 0.86 | 4.24 ± 1.9
53 | GGCTTA | 1.58 ± 0.71 | 1.39 ± 0.29 | 1.79 ± 0.95
54 | CACCAG | 2.64 ± 2.5 | 1.93 ± 0.07 | 3.58 ± 1.1
55 | CCATCT | 2.12 ± 1.5 | 1.53 ± 1.1 | 2.64 ± 0.42
56 | GTCACC | 3.43 ± 0.98 | 4.83 ± 0.44 | 6.98 ± 2.7
57 | CACAGA | 3.95 ± 0.46 | 4.77 ± 2 | 7.2 ± 2.4
58 | CACACT | 2.56 ± 0.39 | 3.16 ± 0.72 | 4.82 ± 1.5
59 | ATGTCT | 1.82 ± 0.38 | 2.3 ± 0.33 | 2.43 ± 1
60 | ATCTTA | 2.6 ± 0.64 | 3.89 ± 0.59 | 5.74 ± 2.1
61 | ACACGG | – | 0.487 ± 0.4 | –
62 | TCCTCG | 2.35 ± 1.9 | 2.52 ± 0.14 | 3.64 ± 0.61
63 | GTCATT | 4.45 ± 1.6 | 5.21 ± 2 | 8.08 ± 4
64 | GACGAG | – | 1.49 ± 0.19 | 3.3 ± 0.29
65 | TCCCAC | 4.44 ± 1.1 | 5.53 ± 1.1 | 7.79 ± 3
66 | TTAAGA | 1.95 ± 0.61 | 2.89 ± 0.47 | 3.88 ± 1.5
67 | GACTAT | 4.87 ± 2 | 5.68 ± 1.6 | 8.33 ± 3.5
68 | CAGTAC | 3.68 ± 1.6 | 4.92 ± 0.95 | 6.37 ± 2.2
69 | ATCACA | 2.67 ± 1 | 3.8 ± 0.55 | 5.18 ± 1.5
70 | GCTATC | 1.45 ± 0.98 | 0.842 ± 0.77 | 1.645 ± 0.013
71 | GTCGGA | – | 1.67 ± 1.1 | 1.51 ± 1.2
72 | ATAACT | 1.28 ± 0.37 | 1.21 ± 0.2 | 1.79 ± 0.75
73 | CACTGC | 3.89 ± 1.6 | 4.53 ± 1.3 | 6.06 ± 1.9
74 | TTCGAA | 5.32 ± 1.2 | 7.22 ± 2.3 | 10.3 ± 4.3
75 | TTAGGG | 0.357 ± 0.048 | 1.11 ± 0.86 | 2.15 ± 2.1

Row | Sequence | relative kcat/Km [1] | relative kcat/Km [2] | relative kcat/Km [3]
76 | CGCCGC | 2.62 ± 0.84 | 3.479 ± 0.016 | 4.99 ± 2
77 | GTTCAT | 3.32 ± 0.77 | 4.43 ± 0.92 | 6.51 ± 3
78 | CCCTCA | 2.47 ± 1.3 | 3.63 ± 0.37 | 3.95 ± 0.28
79 | GAAACG | – | – | 0.784 ± 0.096
80 | GTCGAA | 4.23 ± 1.8 | 5.6 ± 0.65 | 8.71 ± 2.8
81 | AGAACC | 1.66 ± 1.1 | 1.82 ± 0.43 | 1.82 ± 0.17
82 | CCGACA | 0.997 ± 0.31 | – | 0.842 ± 0.8
83 | AATGCC | 2.38 ± 1.7 | 1.43 ± 0.1 | 1.48 ± 0.22
84 | GTCTGT | – | – | 2.58 ± 2
85 | GCCCAG | 0.499 ± 0.44 | 0.933 ± 0.79 | 3 ± 0.76
86 | CAGGGC | – | 0.734 ± 0.28 | 0.809 ± 0.4
87 | GTCGCC | 4.34 ± 1.4 | 5.5 ± 0.42 | 7.93 ± 3.1
88 | AGAAAG | 1.38 ± 1.3 | 1.14 ± 0.7 | 2.2 ± 0.47
89 | GGGTAA | 1.51 ± 0.8 | 1.31 ± 0.21 | 1.46 ± 0.55
90 | TCCTTT | 3.7 ± 1.8 | 4.6 ± 0.8 | 6.89 ± 2.9
91 | CGCTGG | 0.49 ± 0.25 | – | –
92 | AACTGG | – | – | 0.249 ± 0.046
93 | TTTTAT | 4.55 ± 1.4 | 5.6 ± 0.89 | 8.5 ± 3.9
94 | CAGATT | 1.72 ± 0.68 | 2 ± 0.1 | 2.79 ± 0.81
95 | AGCAGC | 2.23 ± 0.55 | 2.28 ± 0.13 | 3.24 ± 0.54
96 | GATTAA | 3.21 ± 0.97 | 3.86 ± 0.81 | 5.57 ± 2.6
97 | CAAAGG | 0.345 ± 0.3 | – | –
98 | ATCATC | 3.27 ± 0.66 | 4.72 ± 0.78 | 6.25 ± 2.5
99 | AGCCTA | 2.05 ± 0.87 | 1.97 ± 0.57 | 2.57 ± 0.69
100 | ATCTCA | 3.67 ± 2 | 4.25 ± 0.21 | 6.06 ± 2.4

Reference: the supplement of paper PMC9433436
